From article PMC7862700, “An all-to-all approach to the identification of sequence-specific readers for epigenetic DNA modifications on cytosine” come the findings set out here.

Holding throughout (assay): DAPPL (digital affinity profiling via proximity ligation, sequencing); 10 mM Tris-HCl pH 7.5, 50 mM NaCl, 1 mM DTT, 4% glycerol, room temperature, 30 min; GST-TFs on glutathione beads, 16-mer random dsDNA library, 0.1% formaldehyde crosslink after washing; high values mean tight binding
Common to all, as to conditions: protein: recombinant; tags: N-terminal GST; dsDNA, one strand shown

Assay [1] has as its target T1, GABPA (Homo sapiens, UniProt Q06546 1-454).
T1 sequence: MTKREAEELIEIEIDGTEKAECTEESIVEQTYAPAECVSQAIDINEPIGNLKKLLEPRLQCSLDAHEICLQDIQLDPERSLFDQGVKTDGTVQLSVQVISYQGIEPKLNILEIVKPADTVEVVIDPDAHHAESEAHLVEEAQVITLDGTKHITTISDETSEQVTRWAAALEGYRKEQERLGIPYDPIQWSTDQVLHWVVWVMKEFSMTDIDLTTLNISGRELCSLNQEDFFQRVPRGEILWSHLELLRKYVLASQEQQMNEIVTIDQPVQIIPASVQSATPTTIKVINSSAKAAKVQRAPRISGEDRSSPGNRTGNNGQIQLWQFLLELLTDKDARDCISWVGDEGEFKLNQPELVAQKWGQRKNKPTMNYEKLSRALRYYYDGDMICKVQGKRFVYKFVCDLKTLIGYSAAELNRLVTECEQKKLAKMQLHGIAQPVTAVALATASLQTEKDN
The method, boiled down: (§1)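 The binding signal reported is, for every hexamer, its read frequency for a factor over its read frequency for the tag-only sample. Reads came from pools of yeast-expressed, GST-fused human transcription factors on glutathione beads, barcoded with DNA and mixed with that sample, which were incubated with 200 nmole of a random double-stranded 16-mer DNA library in Tris/NaCl/DTT/glycerol buffer at room temperature for 30 min. After washing, the pools were crosslinked with 0.1% formaldehyde, proximity-ligated with BsaI/T4 ligase for 1 h at 37 °C, PCR-amplified and sequenced on an Illumina NextSeq500.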

The target of assay [2] is T2, EHF (Homo sapiens, UniProt Q9NZC4 1-300).
T2 sequence: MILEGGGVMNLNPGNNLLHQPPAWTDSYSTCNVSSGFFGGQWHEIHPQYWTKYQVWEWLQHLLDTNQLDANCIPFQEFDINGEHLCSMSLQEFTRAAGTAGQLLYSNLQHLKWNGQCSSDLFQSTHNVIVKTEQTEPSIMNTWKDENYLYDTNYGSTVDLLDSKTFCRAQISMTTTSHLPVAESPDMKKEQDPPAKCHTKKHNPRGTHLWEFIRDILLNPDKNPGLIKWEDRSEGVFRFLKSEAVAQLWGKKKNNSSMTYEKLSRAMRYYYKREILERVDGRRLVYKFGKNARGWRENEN
The method, boiled down: as §1

Assay [3] has as its target ETV5 (Homo sapiens, UniProt P41161 1-510). The method, boiled down: as §1
For assay [4], the target named is T3, ELF3 (Homo sapiens, UniProt P78545 1-371).
T3 sequence: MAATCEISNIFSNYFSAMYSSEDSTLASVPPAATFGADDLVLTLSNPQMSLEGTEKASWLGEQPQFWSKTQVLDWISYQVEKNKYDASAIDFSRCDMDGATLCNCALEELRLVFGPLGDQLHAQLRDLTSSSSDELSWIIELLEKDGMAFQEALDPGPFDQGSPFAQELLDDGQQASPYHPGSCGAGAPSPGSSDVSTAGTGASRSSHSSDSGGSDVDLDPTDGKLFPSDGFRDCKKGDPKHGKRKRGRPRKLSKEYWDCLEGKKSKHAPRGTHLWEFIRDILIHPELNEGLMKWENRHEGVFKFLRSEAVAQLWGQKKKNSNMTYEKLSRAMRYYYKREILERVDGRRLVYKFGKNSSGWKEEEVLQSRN
The method, boiled down: as §1

ETV5, sequence (P41161 whole entry): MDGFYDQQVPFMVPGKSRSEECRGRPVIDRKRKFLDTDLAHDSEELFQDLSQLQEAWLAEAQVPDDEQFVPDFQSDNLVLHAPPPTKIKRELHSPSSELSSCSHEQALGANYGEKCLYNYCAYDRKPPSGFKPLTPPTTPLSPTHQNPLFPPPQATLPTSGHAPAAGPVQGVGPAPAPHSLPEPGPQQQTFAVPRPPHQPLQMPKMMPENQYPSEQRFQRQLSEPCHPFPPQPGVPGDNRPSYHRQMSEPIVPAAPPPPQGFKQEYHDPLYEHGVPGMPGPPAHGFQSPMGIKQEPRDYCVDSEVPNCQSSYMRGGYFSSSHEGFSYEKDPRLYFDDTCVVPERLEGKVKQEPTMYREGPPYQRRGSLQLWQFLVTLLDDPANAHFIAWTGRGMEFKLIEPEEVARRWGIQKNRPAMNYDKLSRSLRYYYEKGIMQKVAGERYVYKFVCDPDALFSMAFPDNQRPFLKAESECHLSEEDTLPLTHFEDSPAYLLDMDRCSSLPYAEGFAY

Turning to AGAGCT, the binding signal was 1.04 fold enrichment (6-mer frequency, TF over GST control) in assay [1]; 1.01 fold enrichment (6-mer frequency, TF over GST control) in assay [2]; 1.03 fold enrichment (6-mer frequency, TF over GST control) in assay [3]; 1.03 fold enrichment (6-mer frequency, TF over GST control) in assay [4].
